# Measured values: the supplement of paper PMC12067093, “Discovery and optimisation of a covalent ligand for TRIM25 and its application to targeted protein ubiquitination” (Chemical Science, 2025)
# Of roughly 21,000 targets only a part is listed; those with the largest changes were picked by preference.
# Target: HPRT1_P00492_66_EMGGHHIVALCVLK (UniProt P00492)
# Assay: probe-labelled cysteine peptide fold change vs DMSO (competition) (log2 fold change); higher = less target engagement (more negative = stronger competition)
# Settings: THP-1, incubation time: 4 h
# 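Further: competitive chemoproteomic profiling in live THP-1 cells with an iodoacetamide desthiobiotin (IA-DTB) probe, comparing probe-labelled peptide intensities in compound-treated cells against DMSO-treated controls.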
# UniProt P00492, sequence (P00492 whole entry, looked up): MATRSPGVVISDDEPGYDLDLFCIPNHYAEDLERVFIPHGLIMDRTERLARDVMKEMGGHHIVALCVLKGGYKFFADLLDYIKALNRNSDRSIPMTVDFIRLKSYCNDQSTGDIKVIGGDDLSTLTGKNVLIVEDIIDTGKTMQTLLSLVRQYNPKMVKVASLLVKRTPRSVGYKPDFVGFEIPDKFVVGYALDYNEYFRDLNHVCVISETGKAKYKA
smiles,measurement,setting,value
CC1Cc2ccccc2N1C(=O)C1CCCN(C(=O)CCl)C1 (mixture of isomers) [TRIM25 ligand 11 (diastereomer mixture)],probe-labelled cysteine peptide fold change,10 µM,-0.135
same,probe-labelled cysteine peptide fold change,50 µM,0.123
